Records with an inconclusive call do not appear. A call without a number means that no potency is given here. Calls of active or inactive are those of the source. Unless noted, calls follow the shape of the dose curve; as a rule, active = well fitted curve in the direction sought with a large enough effect in the repeat runs; inconclusive = weak or mixed curves; inactive = no such curve, though single readings can be large; an effect the other way counts as inactive or inconclusive.
What was measured:
[1] = qHTS assay to identify small molecule antagonists of the thyroid receptor (TR) signaling pathway (AID 743065); conditions: GH3.TRE-Luc, T3-stimulated luciferase inhibition, 23.5 h; series mostly up to 70.3 µM; also: nearly all actives have a fitted effect of over 55% in size
Procedure, shortened: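 Antagonism measured as loss of luciferase signal in GH3 cells stably carrying a TRE-luciferase reporter, co-treated with compound and T3 (1 nM final) for 23.5 h at 37 C. Viability was read in the same well by CellTiter-Fluor.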

[2] = test system: thyroid hormone receptor (rat, GH3 cells); assay: qHTS assay to identify small molecule agonists of the thyroid receptor (TR) signaling pathway (AID 743066; calls by dose curve); conditions: GH3.TRE-Luc cells, TR agonist luciferase, 24 h; series mostly up to 83.9 µM
[3] = qHTS assay to identify small molecule antagonists of the estrogen receptor alpha (ER-alpha) signaling pathway - cell viability counter screen (AID 743074; calls by dose curve;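 also: HEK293 cells carrying ER-alpha-UAS-bla reporter stimulated with 17beta-estradiol; nearly all actives have a fitted effect of over 45% in size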); conditions: ERalpha-bla HEK293 viability, CellTiter-Glo luminescence, 18 h; series mostly up to 69.4 µM
[4] = target: Estrogen receptor (Homo sapiens) (UniProt P03372); assay: qHTS assay to identify small molecule agonists of the estrogen receptor alpha (ER-alpha) signaling pathway (AID 743075; calls by dose curve;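 also: HEK293 GripTite cells with ER-alpha and UAS-driven beta-lactamase reporter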); conditions: HEK293 ER-alpha-UAS-bla, beta-lactamase FRET ratio, 18 h; series mostly up to 70.1 µM
[5] = qHTS assay to identify small molecule antagonists of the estrogen receptor alpha (ER-alpha) signaling pathway using the BG1 cell line (AID 743080; calls by dose curve;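 also: BG1 cells stimulated with 17beta-estradiol alongside compound; nearly all actives have a fitted effect of over 25% in size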); conditions: BG1Luc4E2 ERE-luciferase antagonist mode, luminescence; series mostly up to 70.3 µM
Procedure, shortened: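 BG1Luc4E2, endogenous ER-alpha, 4xERE-luc; 5 d charcoal-stripped FBS, phenol red free; 24 h plating; cpd + 17beta-estradiol 21.5 h, 37 C/5% CO2; CellTiter-Fluor viability 30 min, then ONE-Glo luciferase 30 min RT.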

[6] = qHTS assay to identify small molecule antagonists of the estrogen receptor alpha (ER-alpha) signaling pathway using the BG1 cell line - cell viability counter screen (AID 743081); conditions: BG1Luc4E2 viability, CellTiter-Fluor, 22 h; series mostly up to 70.3 µM;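 also: compound given together with 17beta-estradiol as the ER stimulus; nearly all actives have a fitted effect of over 45% in size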
Aromatase (Homo sapiens) = Aromatase (Homo sapiens) (UniProt P11511); assay: qHTS assay to identify aromatase inhibitors (AID 743083); conditions: MCF-7 aro ERE, testosterone-driven ERE luciferase, 24 h; series mostly up to 70.3 µM; also: nearly all actives have a fitted effect of over 55% in size; also: potency is read from the fitted curve at half-maximal effect
[7] = qHTS assay to identify aromatase inhibitors - cell viability counter screen (AID 743084); conditions: MCF-7 aro ERE viability, CellTiter-Fluor, 24 h; series mostly up to 70.3 µM;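 also: cells stimulated with testosterone during compound exposure; nearly all actives have a fitted effect of over 55% in size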
[8] = target: Estrogen receptor (Homo sapiens) (UniProt P03372); assay: qHTS assay to identify small molecule agonists of the estrogen receptor alpha (ER-alpha) signaling pathway using the BG1 cell line (AID 743079); conditions: BG1Luc4E2 cells, ERE-luciferase agonist, 22 h; series mostly up to 70.3 µM; also: nearly all actives have a fitted effect of over 20% in size; also: potency is read from the fitted curve at half-maximal effect

Sequence of Aromatase (Homo sapiens) (P11511 whole entry, looked up): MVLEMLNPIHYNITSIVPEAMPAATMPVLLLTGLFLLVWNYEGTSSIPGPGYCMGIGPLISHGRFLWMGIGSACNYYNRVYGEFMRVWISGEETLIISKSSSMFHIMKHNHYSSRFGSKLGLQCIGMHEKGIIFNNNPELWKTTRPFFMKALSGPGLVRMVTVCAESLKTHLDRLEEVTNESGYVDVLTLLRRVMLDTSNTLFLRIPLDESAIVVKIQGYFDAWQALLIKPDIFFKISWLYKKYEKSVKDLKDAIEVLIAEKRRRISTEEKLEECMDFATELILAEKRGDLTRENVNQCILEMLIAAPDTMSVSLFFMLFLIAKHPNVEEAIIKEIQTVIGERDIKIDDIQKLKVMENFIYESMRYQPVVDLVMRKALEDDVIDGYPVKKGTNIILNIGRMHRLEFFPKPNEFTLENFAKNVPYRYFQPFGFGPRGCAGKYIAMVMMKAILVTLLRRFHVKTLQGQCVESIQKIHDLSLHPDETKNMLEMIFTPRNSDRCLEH
Sequence of Estrogen receptor (Homo sapiens) (P03372 whole entry, looked up): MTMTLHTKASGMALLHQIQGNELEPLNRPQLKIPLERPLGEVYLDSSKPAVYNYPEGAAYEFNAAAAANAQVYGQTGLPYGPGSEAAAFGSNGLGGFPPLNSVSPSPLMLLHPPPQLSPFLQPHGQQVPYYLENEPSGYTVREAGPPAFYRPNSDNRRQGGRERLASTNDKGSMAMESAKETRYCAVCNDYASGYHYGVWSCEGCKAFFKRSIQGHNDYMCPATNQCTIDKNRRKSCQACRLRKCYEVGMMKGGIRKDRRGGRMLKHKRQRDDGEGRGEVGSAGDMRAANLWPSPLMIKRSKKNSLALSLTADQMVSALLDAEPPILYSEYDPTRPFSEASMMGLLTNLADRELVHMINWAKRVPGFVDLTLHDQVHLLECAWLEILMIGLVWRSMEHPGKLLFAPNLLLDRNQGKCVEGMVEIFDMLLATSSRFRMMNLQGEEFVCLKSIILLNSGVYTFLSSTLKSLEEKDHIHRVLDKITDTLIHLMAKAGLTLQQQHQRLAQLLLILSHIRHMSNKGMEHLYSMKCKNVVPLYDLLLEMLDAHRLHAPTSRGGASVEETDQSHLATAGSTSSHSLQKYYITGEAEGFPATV

O=C(O)/C=C(\CC(=O)O)C(=O)O
Potency [1]: inactive | Potency [2]: inactive | Potency [3]: inactive | Potency [4]: inactive | Potency [5]: inactive | outcome [6]: inactive | Potency (Aromatase (Homo sapiens)): inactive | outcome [7]: inactive

O=C1Nc2ccccc2C1=O
Potency [1]: inactive | Potency [2]: inactive | Potency [3]: inactive | outcome [6]: inactive | Potency (Aromatase (Homo sapiens)): inactive | outcome [7]: inactive

C[C@@H](CN1CC(=O)NC(=O)C1)N1CC(=O)NC(=O)C1
Potency [1]: inactive | Potency [2]: inactive | Potency [3]: inactive | Potency [4]: inactive | Potency [8]: inactive | Potency [5]: inactive | outcome [6]: inactive | Potency (Aromatase (Homo sapiens)): inactive | outcome [7]: inactive

CCNC(=O)C(C)OC(=O)Nc1ccccc1 (stereo not given)
Potency [1]: inactive | Potency [2]: inactive | Potency [3]: inactive | Potency [4]: inactive | Potency [8]: inactive | Potency [5]: inactive | outcome [6]: inactive | Potency (Aromatase (Homo sapiens)): inactive | outcome [7]: inactive

C/C(Cl)=C/CCl
Potency [1]: inactive | Potency [2]: inactive | Potency [3]: inactive | Potency [4]: inactive | outcome [6]: inactive | Potency (Aromatase (Homo sapiens)): inactive | outcome [7]: inactive

Cc1nnc(C(=O)NC(C)(C)c2nc(C(=O)NCc3ccc(F)cc3)c(O)c(=O)n2C)o1
Potency [1]: inactive | Potency [2]: inactive | Potency [3]: inactive | outcome [6]: inactive

CCOc1ccccc1OCCN[C@H](C)Cc1ccc(OC)c(S(N)(=O)=O)c1
Potency [1]: inactive | Potency [2]: inactive | Potency [3]: inactive | outcome [6]: inactive | Potency (Aromatase (Homo sapiens)): inactive | outcome [7]: inactive

COc1cc2nc(N3CCN(C(=O)C4CCCO4)CC3)nc(N)c2cc1OC (stereo not given)
Potency [1]: inactive | Potency [2]: inactive | Potency [3]: inactive | Potency [4]: inactive | Potency [8]: inactive | Potency [5]: inactive | outcome [6]: inactive | Potency (Aromatase (Homo sapiens)): inactive | outcome [7]: inactive

Cc1cc(C)c(N)c(Cl)c1
Potency [1]: inactive | Potency [2]: inactive | Potency [3]: inactive | Potency [4]: inactive | Potency [8]: inactive | Potency [5]: inactive | outcome [6]: inactive | Potency (Aromatase (Homo sapiens)): inactive | outcome [7]: inactive

Cc1cc(N)no1
Potency [1]: inactive | Potency [2]: inactive | Potency [3]: inactive | outcome [6]: inactive

O=c1c(O)c(O)c1=O
Potency [1]: inactive | Potency [2]: inactive | Potency [3]: inactive | outcome [6]: inactive | Potency (Aromatase (Homo sapiens)): inactive | outcome [7]: inactive

CSC(=O)c1cccc2nnsc12
Potency [1]: inactive | Potency [2]: inactive | Potency [3]: inactive | Potency [4]: inactive | Potency [8]: inactive | Potency [5]: inactive | outcome [6]: inactive | Potency (Aromatase (Homo sapiens)): inactive | outcome [7]: inactive

CCOC(=O)c1ccc(N(C)C)cc1
Potency [1]: inactive | Potency [2]: inactive | Potency [3]: inactive | Potency [4]: inactive | Potency [8]: 54.5 µM (active) | outcome [6]: inactive | Potency (Aromatase (Homo sapiens)): inactive | outcome [7]: inactive

Cc1ccc(O)c(C(=O)c2ccccc2)c1
Potency [1]: inactive | Potency [2]: inactive | Potency [3]: inactive | outcome [6]: inactive | Potency (Aromatase (Homo sapiens)): 55 µM (active)

NNC(=O)CCCCC(=O)NN
Potency [1]: inactive | Potency [2]: inactive | Potency [3]: inactive | Potency [4]: inactive | Potency [8]: inactive | Potency [5]: inactive | Potency (Aromatase (Homo sapiens)): inactive | outcome [7]: inactive

COC(C)(C)CC(C)=O
Potency [1]: inactive | Potency [2]: inactive | Potency [3]: inactive | outcome [6]: inactive | Potency (Aromatase (Homo sapiens)): inactive | outcome [7]: inactive

N=C(N)N1CCc2ccccc2C1
Potency [1]: inactive | Potency [2]: inactive | Potency [3]: inactive | Potency [5]: inactive | outcome [6]: inactive | Potency (Aromatase (Homo sapiens)): inactive | outcome [7]: inactive

Reference: PubChem BioAssay (Tox21)
